Experimental data published in PubChem BioAssay AID1159580 (chemical genetic matrix, 2015).
Values joined by “and” are separate entries in the source; they are usually repeats but may differ in a detail not shown here. Identical values can stand only once. In all, about 5,500 compounds went through this assay and about 2,000 (36%) were called active. Roughly 18% stayed inconclusive and do not appear here. No stated cut-off is given here; in the data, active means normalized growth mostly below about 0.91 (no sharp cut-off); inconclusive means no clear call, values can overlap the other calls; inactive means mostly above about 0.92. Some of the results follow.

Assay: chemical genetic growth profiling, strain panel (AID 1159580);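 further: tested at 20 µM; growth read once vehicle control cultures reached saturation at 30 °C; 1 = growth at the plate median or of vehicle wells; lower values mean less growth of the strain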
Settings: S. cerevisiae deletion strains, growth OD

Measured: normalized growth

CCCCCCCCCCCC[C@H](C(=O)O)[C@@H](C)C(=O)O
inactive: locus YAL013W, strain DEP1, hits give low values 0.992 | locus YAL021C, strain ccr4, hits give low values 1.02 | locus YAL026C, strain drs2, hits give low values 0.952 | locus YAL030W, strain snc1, hits give low values 0.984 | locus YBL061C, strain skt5, hits give low values 0.982 | locus YBR009C, strain hhf1, hits give low values 0.994 | locus YBR021W, strain FUR4, hits give low values 0.995 | locus YBR023C, strain chs3, hits give low values 0.982 | locus YBR171W, strain sec66, hits give low values 0.936 | locus YBR229C, strain ROT2, hits give low values 0.993 | locus YBR231C, strain swc5, hits give low values 0.986 | locus YBR279W, strain paf1, hits give low values 0.976 | locus YCL011C, strain gbp2, hits give low values 0.995 | locus YCL016C, strain dcc1, hits give low values 0.996 | locus YCL029C, strain bik1, hits give low values 1.02 | locus YCL061C, strain MRC1, hits give low values 0.963 | locus YCL069W, strain vba3, hits give low values 0.975 | locus YCR088W, strain abp1, hits give low values 0.976 | locus YDL005C, strain med2, hits give low values 0.995 | locus YDL035C, strain GPR1, hits give low values 0.995 | locus YDL040C, strain nat1, hits give low values 0.977 | locus YDL074C, strain BRE1, hits give low values 0.986 | locus YDL101C, strain DUN1, hits give low values 1.02 | locus YDL134C, strain PPH21, hits give low values 0.993 | locus YDL185W, strain tfp1, hits give low values 1.03 | locus YDL192W, strain arf1, hits give low values 1.01 | locus YDR001C, strain nth1, hits give low values 0.966 | locus YDR069C, strain doa4, hits give low values 0.999 | locus YDR101C, strain arx1, hits give low values 1.01 | locus YDR137W, strain rgp1, hits give low values 0.929 | locus YDR150W, strain NUM1, hits give low values 0.998 | locus YDR159W, strain sac3, hits give low values 0.902 | locus YDR162C, strain NBP2, hits give low values 1.01 | locus YDR195W, strain ref2 0.98 | locus YDR297W, strain sur2, hits give low values 0.976 | locus YDR318W, strain mcm21, hits give low values 1.02 | locus YDR334W, strain swr1, hits give low values 0.985 | locus YDR335W, strain msn5, hits give low values 0.986 | locus YDR388W, hits give low values 1.01 | locus YDR392W, strain spt3, hits give low values 0.832 | locus YDR502C, strain sam2, hits give low values 1.02 | locus YEL003W, strain gim4, hits give low values 0.995 | locus YEL037C, strain rad23, hits give low values 0.976 | locus YEL061C, strain CIN8 (second series), hits give low values 0.957 | locus YEL061C, strain CIN8, hits give low values 0.988 | locus YER015W, strain faa2, hits give low values 0.985 | locus YER016W, strain bim1, hits give low values 0.984 | locus YER110C, hits give low values 1 | locus YER111C, strain swi4, hits give low values 0.938 | locus YER155C, strain BEM2 (second series), hits give low values 0.874 | locus YER155C, strain BEM2, hits give low values 0.979 | locus YER167W, strain BCK2, hits give low values 1.01 | locus YFR010W, strain ubp6, hits give low values 1.02 | locus YGL078C, strain dbp3, hits give low values 0.98 | locus YGL086W, strain mad1, hits give low values 1.01 | locus YGL167C, strain pmr1, hits give low values 0.943 | locus YGL173C, strain kem1, hits give low values 0.958 | locus YGL227W, strain vid30, hits give low values 0.975 | locus YGL240W, strain doc1, hits give low values 0.979 | locus YGL248W, strain PDE1, hits give low values 1 | locus YGL253W, strain hxk2, hits give low values 0.976 | locus YGR078C, strain PAC10, hits give low values 1.01 | locus YGR135W, strain pre9, hits give low values 1.01 | locus YGR229C, strain SMI1, hits give low values 0.999 | locus YGR252W, strain gcn5, hits give low values 1.05 | locus YHR013C, strain ard1, hits give low values 1.01 | locus YHR027C, strain rpn1, hits give low values 0.984 | locus YHR030C, strain SLT2, hits give low values 0.993 and 0.941 | locus YHR079C, strain IRE1 (second series), hits give low values 1 | locus YHR079C, strain IRE1, hits give low values 0.953 | locus YHR094C, strain hxt1, hits give low values 0.989 | locus YHR129C, strain ARP1, hits give low values 0.989 | locus YHR142W, strain chs7, hits give low values 1.02 | locus YHR200W, strain rpn10, hits give low values 1.02 | locus YIL066C, strain RNR3, hits give low values 0.992 | locus YIL073C, strain SPO22, hits give low values 1.06 | locus YIL125W, strain kgd1, hits give low values 0.997 | locus YIR030C, strain dcg1, hits give low values 1 | locus YJL092W, strain hpr5, hits give low values 0.967 | locus YJL095W, strain BCK1 (second series), hits give low values 0.992 | locus YJL095W, strain BCK1, hits give low values 1.01 and 0.953 | locus YJL115W, strain asf1, hits give low values 0.94 | locus YJL134W, strain LCB3, hits give low values 0.991 | locus YJL154C, strain vps35, hits give low values 0.99 | locus YJL164C, strain tpk1, hits give low values 0.999 | locus YJL166W, strain qcr8, hits give low values 0.992 | locus YJL168C, strain set2, hits give low values 1 | locus YJL187C, strain SWE1 (second series), hits give low values 1 | locus YJL187C, strain SWE1, hits give low values 0.971 | locus YJR043C, strain POL32, hits give low values 0.996 | locus YJR066W, strain TOR1, hits give low values 0.884
active: locus YJL129C, strain trk1, hits give low values 0.797
